11 molecules from PubChem BioAssay (Tox21) can be followed below.

“And” between values parts separate entries of the source, which are not always exact repeats. Equal entries are not always repeated. Results filed as inconclusive are left out. Some structures have more than one record in an assay (separate samples or runs), and their calls can disagree. The source made the active and inactive calls. Unless noted, calls follow the shape of the dose curve; as a rule, active = well fitted curve in the direction sought with a large enough effect in the repeat runs; inconclusive = weak or mixed curves; inactive = no such curve, though single readings can be large; an effect the other way counts as inactive or inconclusive.

A short description of test [1]: qHTS assay for small molecule agonists of the p53 signaling pathway (AID 651631; calls by dose curve; also: nearly all actives have a fitted effect of over 15% in size; also: potency is read from the fitted curve at half-maximal effect). The essentials: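 HCT-116 p53RE-bla reporter line, 16 h compound treatment at 37 °C, then fluorescence after 2 h with B/G FRET substrate.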
(In general: In qHTS, concentration-response curves come from the screen itself.)

Test [2] in a line: qHTS assay for small molecules that induce genotoxicity in human embryonic kidney cells expressing luciferase-tagged ATAD5 (AID 651632). Also: nearly all actives have a fitted effect of over 15% in size. The essentials:
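A rise in luciferase signal from ATAD5-tagged HEK293T cells marks genetic stress. Cells were exposed to compounds for 16 hr at 37C, 5% CO2, then luciferase was quantified after a 30 min room-temperature incubation with Amplite.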

A short description of test [3]: qHTS assay for small molecule agonists of the p53 signaling pathway - cell viability (AID 651633; calls by dose curve; also: nearly all actives have a fitted effect of over 30% in size; also: potency is read from the fitted curve at half-maximal effect). An outline of the steps:
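Viability counter-read: CellTiter-Glo luminescence (30 min, room temperature) in the same p53RE-bla plates. These plates had been exposed to compounds for 16 h at 37 C.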

Test [4] can be described thus: qHTS assay for small molecules that induce genotoxicity in human embryonic kidney cells expressing luciferase-tagged ATAD5 - cell viability (AID 651634; calls by dose curve; also: nearly all actives have a fitted effect of over 25% in size; also: potency is read from the fitted curve at half-maximal effect). The essentials:
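Cytotoxicity counter-readout: after 15.5 hr compound treatment at 37C, live-cell protease activity in ATAD5-luciferase HEK293T cells measured by CellTiter-Fluor fluorescence, 30 min development at 37C.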

Test [5] is described as follows: qHTS assay for small molecule disruptors of the mitochondrial membrane potential - cell viability (AID 720634; calls by dose curve; also: nearly all actives have a fitted effect of over 20% in size; also: potency is read from the fitted curve at half-maximal effect). The essentials:
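Cytotoxicity was quantified from ATP content by CellTiter-Glo luminescence in the same wells as the MMP dye read-out. HepG2 (2,000 cells/well) were plated overnight and exposed to compounds for 1 hr at 37 C.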

Test [6] is described as follows: qHTS assay for small molecule disruptors of the mitochondrial membrane potential (AID 720635). Also: potency is read from the fitted curve at half-maximal effect. The essentials:
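Mitochondrial membrane potential tracked with Mito-MPS dye, red aggregates (ex 540/em 590 nm) against green monomers (ex 490/em 535 nm). Compound treatment 1 hr at 37C, dye 30 min in HepG2.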

Test [7] is described as follows: qHTS assay to test for compound auto fluorescence at 590 nm (red) in HepG2 cells (AID 720674). The essentials: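 We screened compounds on adherent HepG2 cells, incubating them for an hour at 37 C in 5% CO2 before reading emission at 590 nm under 540 nm excitation; values reflect equivalence to Rose Bengal sodium fluorescence.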
A short description of test [8]: qHTS assay to test for compound auto fluorescence at 535 nm (green) in HepG2 cells (AID 720675).
The nature of test [9]: qHTS assay to test for compound auto fluorescence at 460 nm (blue) in HEK293 cells (AID 720678). An outline of the steps: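 Auto fluorescence in the blue band was quantified as triamterene equivalency. HEK293 cells were seeded at 2,000/well, dosed after a 4-5 hr attachment, and kept overnight at 37C before the 405/460 nm reading.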
Test [10] in a line: qHTS assay to test for compound auto fluorescence at 590 nm (red) in HEK293 cells (AID 720679). An outline of the steps: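 Autofluorescence equivalency to Rose Bengal sodium, 540/590nm, in HEK293 cells exposed overnight to 23 nL compound per well.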
The nature of test [11]: qHTS assay to test for compound auto fluorescence at 535 nm (green) in HEK293 cells (AID 720680).
Test [12] can be described thus: qHTS assay to test for compound auto fluorescence at 460 nm (blue) in HEK293 cell free culture (AID 720681). The essentials:
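Blue fluorescence (Ex 405/Em 460 nm, triamterene-equivalent) was read immediately after pin transfer of compound or DMSO into medium (DMEM, 10% FBS) without cells.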

Test [13] in a line: qHTS assay to test for compound auto fluorescence at 535 nm (green) in HEK293 cell free culture (AID 720682). The essentials:
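Steps: dispense DMEM/10% FBS into empty wells; pin in compound or DMSO; measure fluorescence at 485/535 nm. Values are fluorescein equivalents.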

Test [14] can be described thus: qHTS assay to test for compound auto fluorescence at 590 nm (red) in HEK293 cell free culture (AID 720683). The essentials: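 Red-channel autofluorescence of compounds in culture medium (DMEM, 10% FBS), no cells, measured at 540/590 nm. Rose Bengal sodium is the reference fluorophore for equivalence.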
The nature of test [15]: qHTS assay to test for compound auto fluorescence at 590 nm (red) in HepG2 cell free culture (AID 720684). The essentials:
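Cell-free; medium MEM + 10% FBS; compound or DMSO added by pintool; read Ex 540/Em 590 nm; Rose Bengal sodium as red reference fluorophore.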

Test [16] is described as follows: qHTS assay to test for compound auto fluorescence at 460 nm (blue) in HepG2 cell free culture (AID 720685). An outline of the steps:
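Cell-free plates of MEM plus 10% FBS received 23 nL compound or DMSO vehicle; blue-channel (405/460 nm) intensity scored against triamterene as reference fluorophore.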

The nature of test [17]: qHTS assay to test for compound auto fluorescence at 535 nm (green) in HepG2 cell free culture (AID 720686).
Test [18] in a line: qHTS assay to test for compound auto fluorescence at 460 nm (blue) in HepG2 cells (AID 720687). The essentials: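 Blue-channel autofluorescence (Ex/Em 405/460 nm, triamterene-equivalent) was measured after 1 hr compound exposure at 37 C, 5% CO2. Cells were HepG2, plated overnight at 37 C in MEM plus 10% FBS.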
The target in test [19] is Glucocorticoid receptor (Homo sapiens) (UniProt P04150). The test is described as follows: qHTS assay to identify small molecule agonists of the glucocorticoid receptor (GR) signaling pathway (AID 720691; active = well fitted activation curve with a large enough effect in the signal ratio in the repeat runs, not every such curve was filed as active; the % refers to the signal ratio). The following applies: GR-bla HeLa, beta-lactamase reporter ratio, 18 h; activation: at 62.4 µM (top of the series). The essentials:
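Agonist-mode qHTS in HeLa cells stably expressing a glucocorticoid-response-element beta-lactamase reporter. Fluorescence intensity read with FRET substrate (2 h, room temperature) after 18 h compound treatment at 37 C.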

Test [20] shares this target. Put plainly: qHTS assay to identify small molecule antagonists of the glucocorticoid receptor (GR) signaling pathway (AID 720692; active = well fitted inhibition curve with a large enough effect in the signal ratio in the repeat runs, not every such curve was filed as active; the % refers to the signal ratio). The essentials:
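Inhibition of dexamethasone-driven (5 nM final) beta-lactamase expression was measured in GRE-reporter HeLa cells over 18 h at 37C. Fluorescence was read after 2 h with the B/G FRET substrate at room temperature.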
% is scaled to controls: 0 for no effect and ±100 for the full control effect.

Chain of Glucocorticoid receptor (Homo sapiens) (P04150 whole entry, looked up): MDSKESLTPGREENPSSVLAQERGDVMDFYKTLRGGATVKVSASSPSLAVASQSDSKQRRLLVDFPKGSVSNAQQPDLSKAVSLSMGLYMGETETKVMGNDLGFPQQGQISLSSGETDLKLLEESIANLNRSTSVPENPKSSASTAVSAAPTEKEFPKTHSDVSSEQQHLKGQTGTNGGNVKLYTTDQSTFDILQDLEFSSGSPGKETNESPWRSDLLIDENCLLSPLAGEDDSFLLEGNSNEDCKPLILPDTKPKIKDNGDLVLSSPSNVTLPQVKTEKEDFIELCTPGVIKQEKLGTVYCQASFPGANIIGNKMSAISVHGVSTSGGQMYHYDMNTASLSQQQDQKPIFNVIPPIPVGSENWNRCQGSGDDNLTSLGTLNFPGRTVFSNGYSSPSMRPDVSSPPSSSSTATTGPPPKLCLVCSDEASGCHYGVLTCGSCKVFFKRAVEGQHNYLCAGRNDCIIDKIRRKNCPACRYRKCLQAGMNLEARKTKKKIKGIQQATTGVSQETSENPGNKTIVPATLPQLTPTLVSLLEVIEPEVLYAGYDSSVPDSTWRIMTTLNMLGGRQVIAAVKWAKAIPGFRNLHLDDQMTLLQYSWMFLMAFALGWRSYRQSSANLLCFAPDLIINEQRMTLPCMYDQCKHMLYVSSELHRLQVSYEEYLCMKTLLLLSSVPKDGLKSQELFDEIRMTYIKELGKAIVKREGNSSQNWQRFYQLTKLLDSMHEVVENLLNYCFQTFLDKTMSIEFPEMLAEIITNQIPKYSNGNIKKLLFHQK

Regarding `CC1=C(/C=C/C(C)=C/C=C/C(C)=C/C(=O)Nc2ccc(O)cc2)C(C)(C)CCC1`, the Potency in [1] was 29.8 µM (active); in test [3] it was 29.8 µM (active) and 62.7 µM (active); in test [4], 23.7 µM (active) and 28 µM (active); in test [6] it was 3.35 µM (active) and 2.8 µM (active). Also, the Potency entry in [2], in test [5], in test [7], in test [8], in test [9] and in test [10] was “inactive” in each case. In addition, the Potency result in [11], in [12], in [13], in test [14], in test [15] and in test [16] was “inactive” in each case. In addition, the Potency entry in test [17] and in [18] was “inactive” each time.

For `CCOC(=O)COc1ccc(C)cc1`, the Potency result in test [1], in [2], in test [3], in test [4], in test [5] and in [6] was “inactive” in each case. The Potency result in [8], in test [9], in test [10], in test [11], in test [12] and in [13] was “inactive” in each case. The Potency entry in test [14], in [15], in [16], in test [17] and in test [18] was “inactive” throughout.

Regarding `CC1CCCNC1` (configuration not stated), the Potency result in test [1], in [2], in test [3], in test [4], in test [5] and in [7] was “inactive” throughout. Besides, the Potency entry in test [8], in [9], in test [11], in test [12], in test [13] and in test [14] was “inactive” in each case. The Potency entry in [15], in test [16], in test [17], in test [18], in test [19] and in test [20] was “inactive” in each case.

For the molecule `O=C(O)CCCCCCC(=O)O`, the Potency result in [1], in [2], in [3], in [4], in test [5] and in [6] was “inactive” each time. In addition, the Potency result in test [7], in test [8], in test [9], in [10], in test [11] and in test [12] was “inactive” in each case. Besides, the Potency entry in test [13], in test [14], in test [15], in [16], in [17] and in test [18] was “inactive” throughout. In addition, the Potency entry in [19] was “inactive”.

Turning to `CCCCCCCCCCCCCCCC`, the Potency entry in [1], in test [2], in test [3], in test [4], in test [5] and in [6] was “inactive” throughout. The Potency entry in test [7], in test [8], in test [9], in test [10], in test [11] and in test [12] was “inactive” in each case. The Potency entry in test [13], in test [14], in [15], in test [16], in [17] and in test [18] was “inactive” in each case. Moreover, the Potency result in [19] and in test [20] was “inactive” each time.

Regarding `CC(C)(c1cc(Br)c(O)c(Br)c1)c1cc(Br)c(O)c(Br)c1`, the Potency was 48.4 µM (active) and 41 µM (active) in [1]; 60.9 µM (active) and 24.3 µM (active) and 23 µM (active) in test [3]; “inactive and 60.9 µM (active)” in [5]; 4.84 µM (active) and 7.67 µM (active) and 1.83 µM (active) in [6]. Also, the Potency entry in [2], in test [7], in test [8], in [9], in test [10] and in [11] was “inactive” throughout. The Potency entry in [12], in test [13], in test [14], in test [15], in [16] and in [17] was “inactive” throughout. Also, the Potency entry in [18] is “inactive”.

Turning to `CCCCOC(=O)C(C)CC` (configuration not stated), the Potency result in [1], in test [2], in test [3], in test [4], in test [5] and in [7] was “inactive” each time. Besides, the Potency entry in [8], in [9], in [10], in test [11], in test [12] and in test [13] was “inactive” throughout. In addition, the Potency entry in test [14], in [15], in [16], in [17], in [18] and in [19] was “inactive” each time.

On to `CO[C@H]1C=CO[C@@]2(C)Oc3c(C)c(O)c4c(O)c(cc(O)c4c3C2=O)NC(=O)/C(C)=C\C=C/[C@H](C)[C@H](O)[C@@H](C)[C@@H](O)[C@@H](C)[C@H](OC(C)=O)[C@@H]1C`, for which the Potency result in test [1], in [2], in test [3], in [4], in test [5] and in test [8] was “inactive” in each case. For the same molecule, the Potency result in test [9], in test [10], in test [11], in test [12], in test [13] and in test [14] was “inactive” throughout. Besides, the Potency result in test [15], in test [16], in [17] and in test [18] was “inactive” throughout.

As for `C1CC(COCC2CO2)CCC1COCC1CO1` (configuration not stated), the Potency result in [1], in [2], in [3], in test [4], in test [5] and in test [6] was “inactive” each time. The Potency result in [7], in [8], in test [9], in test [10], in [11] and in test [12] was “inactive” throughout. The Potency entry in test [13], in test [14], in [15], in test [16], in test [17] and in [18] was “inactive” throughout. Further, in [19], the Potency result was “inactive”.

On to `CC1(C)C(=O)N(Br)C(=O)N1Br`, for which the Potency result in [1], in [2], in test [3], in test [4], in test [5] and in [6] was “inactive” each time. Also, the Potency result in test [7], in test [8], in test [9], in [10], in test [11] and in test [12] was “inactive” throughout. Also, the Potency entry in test [13], in test [14], in test [15], in test [16], in [17] and in test [18] was “inactive” each time. The Potency result in [19] and in test [20] was “inactive” in each case.

`CC(C)N=C(N)/N=C(\N)Nc1ccc(Cl)cc1`: the Potency entry in test [1], in test [2], in [3], in test [4], in test [5] and in test [6] was “inactive” throughout. Besides, the Potency result in [19] and in test [20] was “inactive” in each case. Moreover, in [7], the fluorescence, relative to Rose Bengal was 0.432% [at 18.6 µM] (inactive). The fluorescence, % of fluorescein control was -0.0393% [at 18.6 µM] (inactive) in test [8] and 0.0037% [at 18.6 µM] (inactive) in test [17]. The fluorescence, % of triamterene in test [9] was -0.225% [at 18.6 µM] (inactive). The fluorescence, % of fluorescent control in test [10] is -0.126% [at 18.6 µM] (inactive); in test [12] it was -0.0312% [at 18.6 µM] (inactive); in test [14], -0.0425% [at 18.6 µM] (inactive); in test [16], -0.111% [at 18.6 µM] (inactive); in [18], 0.176% [at 18.6 µM] (inactive). Besides, the fluorescence, % of fluorescein in test [11] was -0.0268% [at 18.6 µM] (inactive). In test [13], the activity change was -0.0305% [at 18.6 µM, stronger effect = higher value] (inactive). Moreover, the fluorescence, % of Rose Bengal in test [15] was 0.0381% [at 18.6 µM] (inactive).
